Data taken from PubChem BioAssay (NCI).
This is part of a sample that, as a whole, favours compounds with a hit. Of some 79,000 tested, about 15% had one in any assay. Calls of active or inactive are those of the source. Cut-off read from the data, not from the text of the source: active = growth inhibition above about 70%; inactive = the rest.

Tests used:
[1] = NCI Yeast Anticancer Drug Screen. Data for the rad52 strain (AID 147);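 note: 0% = growth of vehicle-treated control cultures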; settings: S. cerevisiae rad52 mutant growth inhibition, stronger effect = higher value
In short: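 Growth of repair-deficient yeast cells was compared between compound-treated and vehicle-treated cultures to give percent inhibition.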

[2] = NCI Yeast Anticancer Drug Screen. Data for the wt1 strain (AID 149);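 note: 0% = growth of vehicle-treated wt1 cultures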; settings: S. cerevisiae wt1 strain (SPY 50644) growth inhibition, stronger effect = higher value
In short: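 Measured: growth of wt1 yeast under compound versus vehicle treatment, reported as inhibition.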

[3] = NCI Yeast Anticancer Drug Screen. Data for the rad50EPP+ strain (AID 151);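 note: 0% = growth of vehicle-treated control cultures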; settings: S. cerevisiae rad50 mutant strain, stronger effect = higher value
In short: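 Measured: growth inhibition of rad50EPP+ yeast. Reference: vehicle-treated controls. Screen uses strains with defined genetic alterations in DNA damage repair or cell cycle control.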

[4] = NCI Yeast Anticancer Drug Screen. Data for the mgt1 strain (AID 153); settings: S. cerevisiae mgt1 mutant growth inhibition, stronger effect = higher value
In short: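 Compounds were applied to mgt1 mutant yeast, and growth was then compared against vehicle-treated control cultures to give percent inhibition.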

[5] = NCI Yeast Anticancer Drug Screen. Data for the rad50 strain (AID 155);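 note: 0% = growth of vehicle-only cultures of the same strain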; settings: S. cerevisiae rad50 strain growth inhibition, stronger effect = higher value
In short: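 Growth of the mutant yeast was measured after compound exposure and referenced to vehicle-treated cultures.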

[6] = NCI Yeast Anticancer Drug Screen. Data for the mec2-1 strain (AID 157); settings: S. cerevisiae mec2-1 strain, stronger effect = higher value
In short: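 Compounds were applied to mec2-1 yeast cells. Their growth was then compared with that of vehicle-treated cultures to give growth inhibition.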

[7] = NCI Yeast Anticancer Drug Screen. Data for the rad14 strain (AID 159);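 note: 0% = growth of vehicle-treated control cultures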; settings: S. cerevisiae rad14 strain growth inhibition, stronger effect = higher value
In short: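 Here, inhibition of yeast growth was measured after compound exposure, using a strain with a genetic defect in DNA damage repair and vehicle-treated cultures as the reference.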

[8] = NCI Yeast Anticancer Drug Screen. Data for the sgs1 mgt1 strain (AID 161);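 note: 0% = growth of cultures given vehicle only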; settings: S. cerevisiae sgs1 mgt1 strain, stronger effect = higher value
In short: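 Yeast cells carrying a defined DNA-repair defect were exposed to test compounds. Growth inhibition was measured relative to vehicle-treated controls.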

[9] = NCI Yeast Anticancer Drug Screen. Data for the CLN2oe strain (AID 163);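 note: 0% = growth of vehicle-only control cultures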; settings: S. cerevisiae CLN2oe strain, stronger effect = higher value
In short: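 Cells of an engineered yeast line with disturbed cell-cycle regulation are treated with compound. Inhibition of growth is then calculated relative to the vehicle-treated reference.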

[10] = NCI Yeast Anticancer Drug Screen. Data for the cln2 rad14 strain (AID 165);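 note: 0% = growth equal to vehicle treated cultures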; settings: S. cerevisiae cln2 rad14 strain, stronger effect = higher value
In short: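 Strain: cln2 rad14 yeast, altered in cell cycle control and DNA damage repair. Read-out: growth inhibition vs vehicle.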

[11] = NCI Yeast Anticancer Drug Screen. Data for the bub3 strain (AID 167); settings: S. cerevisiae bub3 mutant strain, stronger effect = higher value
In short: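 Whole-cell yeast assay. The mutant strain was incubated with compounds, and growth inhibition was determined by comparison with vehicle-treated cells.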

[12] = NCI Yeast Anticancer Drug Screen. Data for the wt2 strain (AID 169);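 note: 0% = growth of vehicle-treated yeast cultures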; settings: S. cerevisiae wt2 strain growth inhibition, stronger effect = higher value
In short: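 Growth of compound-treated yeast is measured and expressed as inhibition relative to vehicle-only controls.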

[13] = NCI Yeast Anticancer Drug Screen. Data for the mlh1 strain (AID 171);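 note: 0% = growth of vehicle-treated control cultures of the same strain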; settings: S. cerevisiae mlh1 strain growth inhibition, stronger effect = higher value
In short: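 Test agents were incubated with yeast bearing a defined DNA damage repair or cell cycle control alteration; values are growth inhibition normalised to vehicle-treated cultures.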

[14] = NCI Yeast Anticancer Drug Screen. Data for the sgs1 strain (AID 173);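 note: 0% = growth of vehicle-only control cultures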; settings: S. cerevisiae sgs1 mutant, stronger effect = higher value
In short: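 Strain with an altered DNA repair or cell cycle pathway exposed to compound. Growth then measured. Value = inhibition versus vehicle control.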

[15] = NCI Yeast Anticancer Drug Screen. Data for the mlh1 rad18 strain (AID 175); settings: S. cerevisiae mlh1 rad18 strain growth inhibition, stronger effect = higher value
In short: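 A repair-deficient yeast strain is exposed to test compound, and growth is scored relative to vehicle-treated controls.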

[16] = NCI Yeast Anticancer Drug Screen. Data for the rad18 strain (AID 177); settings: S. cerevisiae rad18 mutant growth inhibition, stronger effect = higher value
In short: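 DNA-repair-defective yeast; compound treatment; growth inhibition scored against vehicle.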

[17] = at 5.0 µM (retest, dose inferred, filed as 0.5)
[18] = at 50.0 µM (retest, dose inferred, filed as 5.0)

Measured: growth inhibition

O=C1C=CC(=O)N1c1ccc2c(c1)Cc1cc(NC(=O)C(F)(F)F)ccc1-2
active: [1]; at 100.0 µM 74% | [3]; at 3.7 µM 73% | [3]; at 11.0 µM 88% | [3]; at 33.0 µM 91% | [3]; at 100.0 µM 88% | [4]; at 100.0 µM 77% | [5]; at 33.0 µM 71% | [5]; [18] 91% | [5]; at 50.0 µM 87.7% | [5]; at 100.0 µM 80% | [6]; [17] 87% | [6]; [18] 94% | [6]; at 50.0 µM 83.5% | [6]; at 100.0 µM 77% | [7]; at 100.0 µM 83% | [8]; [17] 71% | [8]; [18] 93% | [8]; at 50.0 µM 86.6% | [11]; [18] 90% | [11]; at 50.0 µM 84.6% | [13]; at 33.0 µM 73% | [13]; at 100.0 µM 85% | [14]; at 33.0 µM 79% | [14]; at 100.0 µM 82% | [15]; [17] 91% | [15]; [18] 93% | [15]; at 50.0 µM 86% | [16]; at 33.0 µM 76% | [16]; at 100.0 µM 82%
inactive: [1]; at 1.2 µM 12% | [1]; at 3.7 µM 24% | [1]; at 11.0 µM 42% | [1]; at 33.0 µM 60% | [2]; at 1.2 µM 6% | [2]; at 3.7 µM 15% | [2]; at 11.0 µM 27% | [2]; at 33.0 µM 39% | [2]; at 100.0 µM 60% | [3]; at 1.2 µM 29% | [4]; at 1.2 µM 11% | [4]; at 3.7 µM 20% | [4]; at 11.0 µM 31% | [4]; at 33.0 µM 57% | [5]; at 1.2 µM 13% | [5]; at 3.7 µM 24% | [5]; [17] 52% | [5]; at 11.0 µM 41% | [6]; at 1.2 µM 13% | [6]; at 3.7 µM 26% | [6]; at 11.0 µM 42% | [6]; at 33.0 µM 62% | [7]; at 1.2 µM 20% | [7]; at 3.7 µM 31% | [7]; at 11.0 µM 42% | [7]; at 33.0 µM 66% | [9]; at 1.2 µM 2% | [9]; at 3.7 µM 11% | [9]; at 11.0 µM 18% | [9]; at 33.0 µM 26% | [9]; at 100.0 µM 50% | [10]; [17] 10% | [10]; [18] 51% | [10]; at 50.0 µM 62.9% | [11]; at 1.2 µM -11% | [11]; at 3.7 µM -5% | [11]; [17] 57% | [11]; at 11.0 µM 7% | [11]; at 33.0 µM 21% | [11]; at 100.0 µM 39% | [12]; at 1.2 µM 7% | [12]; at 3.7 µM 21% | [12]; at 11.0 µM 37% | [12]; at 33.0 µM 55% | [12]; at 100.0 µM 67% | [13]; at 1.2 µM 16% | [13]; at 3.7 µM 32% | [13]; at 11.0 µM 54% | [14]; at 1.2 µM 18% | [14]; at 3.7 µM 37% | [14]; at 11.0 µM 63% | [16]; at 1.2 µM 17% | [16]; at 3.7 µM 29% | [16]; at 11.0 µM 53%

O=C(Nc1ccccc1)OCCc1ccc(Cl)c(Cl)c1
active: [5]; [18] 74% | [5]; at 50.0 µM 86.7% | [6]; at 50.0 µM 95.3% | [8]; at 50.0 µM 75.8% | [10]; [18] 85% | [10]; at 50.0 µM 86% | [11]; at 33.0 µM 75% | [11]; [18] 83% | [11]; at 50.0 µM 90.2%
inactive: [1]; at 1.2 µM 0% | [1]; at 3.7 µM 10% | [1]; at 11.0 µM 20% | [1]; at 33.0 µM 20% | [1]; at 100.0 µM 52% | [2]; at 1.2 µM -4% | [2]; at 3.7 µM -7% | [2]; at 11.0 µM -9% | [2]; at 33.0 µM 16% | [2]; at 100.0 µM 8% | [3]; at 1.2 µM 7% | [3]; at 3.7 µM 26% | [3]; at 11.0 µM 39% | [3]; at 33.0 µM 29% | [3]; at 100.0 µM 30% | [4]; at 1.2 µM -4% | [4]; at 3.7 µM -4% | [4]; at 11.0 µM 7% | [4]; at 33.0 µM 14% | [4]; at 100.0 µM 37% | [5]; at 1.2 µM -2% | [5]; at 3.7 µM 13% | [5]; [17] 0% | [5]; at 11.0 µM 29% | [5]; at 33.0 µM 66% | [5]; at 100.0 µM 51% | [6]; at 1.2 µM -3% | [6]; at 3.7 µM -4% | [6]; [17] 0% | [6]; at 11.0 µM -3% | [6]; at 33.0 µM 20% | [6]; [18] 65% | [6]; at 100.0 µM 47% | [7]; at 1.2 µM -5% | [7]; at 3.7 µM 1% | [7]; at 11.0 µM 15% | [7]; at 33.0 µM 31% | [7]; at 100.0 µM 53% | [8]; [17] 8% | [8]; [18] 54% | [9]; at 1.2 µM -8% | [9]; at 3.7 µM -4% | [9]; at 11.0 µM 26% | [9]; at 33.0 µM 53% | [9]; at 100.0 µM 58% | [10]; [17] -8% | [11]; at 1.2 µM -1% | [11]; at 3.7 µM 2% | [11]; [17] 6% | [11]; at 11.0 µM 37% | [11]; at 100.0 µM 52% | [12]; at 1.2 µM -7% | [12]; at 3.7 µM -6% | [12]; at 11.0 µM 5% | [12]; at 33.0 µM 24% | [12]; at 100.0 µM 8% | [13]; at 1.2 µM -3% | [13]; at 3.7 µM 2% | [13]; at 11.0 µM 22% | [13]; at 33.0 µM 46% | [13]; at 100.0 µM 46% | [14]; at 1.2 µM -19% | [14]; at 3.7 µM -9% | [14]; at 11.0 µM 2% | [14]; at 33.0 µM 22% | [14]; at 100.0 µM 47% | [15]; [17] 1% | [15]; [18] 60% | [15]; at 50.0 µM 58.9% | [16]; at 1.2 µM -4% | [16]; at 3.7 µM 7% | [16]; at 11.0 µM 17% | [16]; at 33.0 µM 45% | [16]; at 100.0 µM 53%
